The values below come from PubChem BioAssay (EPA / NIEHS).

The source made the active and inactive calls. The calls were made as follows: active = hit-call score of the fitted dose curve at least 0.9, where 1 is the maximum; inactive = score below 0.9.

Read-out in this test: Glutathione S-transferase M3 (GSTM3), GSTM3 (gene 2947)
The test can be described thus: LTEA_HepaRG_GSTM3: Life Technologies and Expression Analysis (LTEA) Assay for Glutathione S-transferase M3 (GSTM3) using HepaRG (AID 2283501). Conditions: mRNA level, 48 h; actives raise or lower the signal. Here is the method:
LTEA_HepaRG is a cell based, multiplexed-readout assay that uses HepaRG, a human liver cell line, with measurements taken at 48 hours after chemical dosing on a 96-well plate.LTEA_HepaRG_GSTM3 is one of 102 assay component(s) measured in the LTEA HepaRG cell culture assay. It is a marker of Oxidative Stress.Data from the assay component LTEA_HepaRG_GSTM3 was analyzed into 1 endpoint. This assay endpoint, LTEA_HepaRG_GSTM3, was analyzed with bidirectional fitting relative to DMSO as the negative control and baseline of activity. Using a type of inducible reporter, measures of mRNA induction for gain or loss-of-signal activity can be used to understand regulation of transcription factor activity. To generalize the intended target to other relatable targets, this assay endpoint is annotated to the transferase intended target family, where the subfamily is alkyl and aryl transferase.
A total of 1060 chemcials from the ToxCast library were tested in eight-point concentration-response experiments. Cell culture and cytotoxicity assays were conducted at Thermo Fisher Scientific's Custom Services facility (Madison, WI). A single lot of human HepaRG cells (Thermo Fisher Scientific, Frederick, MD) was used for the cell culture experiments. 96-well format collagen type I coated plates of human HepaRG cells were prepared using established methods. Briefly, cryopreserved HepaRG cells were thawed, plated at a density of approximately 100,000 cells/well in HepaRG Thaw, Plate, and General Purpose media (HPRG770, Thermo Fisher Scientific), and incubated for 48 hours. 0.5% DMSO was selected as vehicle control to balance the requisite need of DMSO in HepaRG cultures to maintain differentiation (for example, baseline metabolism, proportions of hepatocytes vs. cholangiocytes), while enabling further hepatic receptor pathway activation (for example, PXR and CAR) in response to chemical exposure. 48 hours after plating, the culture medium was replaced with HepaRG Serum-Free Incudtion Media. Cells were exposed to each test chemical in duplicate and maintained in CO2 incubators for another 48 hours. Chemical plates were thawed to room temperature and 200x concentrations of treatment groups were prepared. 8-point conentration-reponse curves were made with the highest exposure at 100 uM, followed by half-log dilutions, all in 0.5% DMSO. Each test plate contained variouse controls, induction positive controls (1mM phenobarbital), cytotoxicity positive controls ([…] aflatoxin B1), vehicle controls (0.5% DMSO), and total lysis controls (0.5% DMSO). Cell morphology images were taken using an Essen IncuCyte FLR automated microscope, with six 96-well plates imaged in about 24 minutes. Images were captured and exported and JPEG files. Spent culture media was transfered to black-well plates for the LDH assay, and remaining media was sorted at -80 C for later use. Cells were treated with RLT buffer and frozen until shipped for gene expression analysis. Total RNA was isolated from the cell suspension in 75 uL of Buffer RLT (Qiagen, Germantown, MD 20874) by Quintiles/Expression Analysis (Durham, NC) using a custom isolation procedure. Total RNA from each plate well was transferred to a preamplification plate. Fluidigm's 96.96 Dynamic ArrayTM (Fluidigm, Amsterdam, the Netherlands) technology was used for gene expression analyses by quantitative reverse transcription polymerase chain reaction (qRT-PCR, performed by Quintiles/Expression Analysis, Durham, NC)89. Standard TaqManTM Assays (Applied Biosystems/ThermoFisher Scientific, Foster City, CA) were used to assess the expression of 93 genes selected based on their selectivity and sensitivity to important hepatic receptors known to be modulated by environmental chemicals; importance in human hepatocyte functionality; and hepatotoxicity. […]
Regarding `c1ccc2c(c1)oc1ccccc12`, the outcome was inactive.

Turning to `CCC12COCN1COC2`, the call was inactive.

As for `CC(C)N(Cc1ccccc1)C(=O)C(C)(C)C`, the call was inactive.

For the compound `OCCOCCO`, the outcome was inactive.

Consider `O=C1CCCO1`, for which the result was inactive.

For `CCN(CC)CCO`, the result was inactive.

Regarding `CCC(C)c1ccc(O)cc1` (stereo not given), the result was inactive.

Consider `[Cl-].[Cl-].[Hg+2]`, for which the compound was called inactive.

For `CN(C)C(=O)Nc1ccc(Cl)cc1`, the compound was called inactive.

Turning to `CCCCOC(=O)c1ccccc1C(=O)OCc1ccccc1`, the result was inactive.

Turning to `O=C(Nc1ccccc1)c1ccccc1I`, the call was inactive.

As for `[As]#[In]`, the result was inactive.

Consider `CCCCCCCCCCCCCN1CC(C)OC(C)C1` (stereo not given), for which the outcome was inactive.

Turning to `C=CCc1ccc2c(c1)OCO2`, the outcome was inactive.

As to `Oc1ccc2ccc3cccc4ccc1c2c34`, the call was inactive.

Consider `ClCCOCCCl`, for which the outcome was inactive.

Consider `[O-][Cl+]O`, for which the outcome was inactive.

Turning to `COC(=O)c1ccccc1N`, the compound was classed as inactive.

Take `CC(C)(OOC(C)(C)c1ccccc1)c1ccccc1`: the result was inactive.

Take `c1ccc(NNc2ccccc2)cc1`: the outcome was inactive.

Regarding `CNC(=O)Oc1cccc2c1OC(C)(C)C2`, the result was inactive.

As to `N#CC(Br)Br`, the call was inactive.

`Clc1ccccc1Cl`: the outcome was inactive.

With `c1ccc(N=Nc2ccccc2)cc1`, the compound was classed as inactive.

`COc1cc(C=O)cc2c1[C@H](COC(N)=O)[C@]1(OC(C)=O)ON2C[C@H]2[C@@H]1N2C(C)=O`: the compound was classed as inactive.

`CCCCC(CC)COC(=O)c1ccc(C(=O)OCC(CC)CCCC)c(C(=O)OCC(CC)CCCC)c1` (stereo not given): the outcome was inactive.

With `Brc1ccc(Oc2ccccc2)cc1`, the call was inactive.

In the case of `CCCSC(=O)N(CCC)CCC`, the result was inactive.

Take `ClC1=C(Cl)C2(Cl)C3C(Cl)C=CC3C1(Cl)C2(Cl)Cl` (stereo not given): the result was inactive.

As for `CCC[CH2][Sn]([Cl])([CH2]CCC)[CH2]CCC`, the outcome was inactive.

Regarding `OCCCBr`, the compound was called inactive.

With `O=C(Oc1ccc(Br)cc1)N1CCN2CCC1CC2`, the compound was called inactive.

Take `O=[N+]([O-])c1ccc(Oc2ccc(Cl)cc2Cl)cc1`: the compound was classed as inactive.

On to `CN(C)[C@@H]1C(=O)C(C(N)=O)=C(O)[C@@]2(O)C(=O)C3=C(O)c4c(O)cccc4[C@@](C)(O)[C@H]3C[C@@H]12`, for which the outcome was inactive.

As to `c1ccc2c(c1)-c1cccc3cccc-2c13`, the compound was classed as inactive.

As for `ClC1=C(Cl)[C@]2(Cl)[C@H]3[C@H]([C@@H]4C=C[C@H]3C4)[C@@]1(Cl)C2(Cl)Cl`, the compound was called inactive.

For the compound `C[N+](C)(C)CC1CO1` (stereo not given), the result was inactive.

Turning to `Clc1ccc(C(c2ccc(Cl)cc2)C(Cl)Cl)cc1`, the compound was classed as inactive.

With `Nc1ccc(Cl)cc1N`, the compound was classed as inactive.

Take `Oc1ccccc1Cl`: the result was inactive.
